Cycloheximide cs = Cycloheximide Counterscreen for Small Molecule Inhibitors of Shiga Toxin; cell reporter, cycloheximide protein synthesis inhibition counterscreen; max response, %; hit rate 12% among 300,000; in the data active = max response mostly above about 13%, no sharp cut-off; inactive = mostly below about 14%; note: read at 38.3 µM for the half of the compounds with a filed dose; 0% is about no effect
Pf growth 96h = Primary qHTS for delayed death inhibitors of the malarial parasite plastid, 96 hour incubation. P. falciparum luciferase reporter growth, 96 h. Potency, µM (highest dose often 28.7 µM), for the others: top-dose activity change, negative = inhibition, hits mostly inhibitors. hit rate 6.9% among 320,000; note: potency is the fitted concentration of half-maximal effect; % is set by controls: 0 for no effect and ±100 for the full control effect
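Luminescence readout: decreased luciferase signal marks inhibited growth of reporter-expressing P. falciparum in infected red cells (2% hematocrit, 0.05% parasitemia final), exposed to compound two generations (96 h, 37 C, 5% CO2).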
Pf growth 48h = Primary qHTS for delayed death inhibitors of the malarial parasite plastid, 48 hour incubation | AID 504832, 2011 | Potency, µM (doses to about 28.7 µM), for the others: at the highest dose activity change, negative = inhibition, hits mostly inhibitors | hit rate 5.9% among 310,000 | P. falciparum luciferase growth in erythrocytes, 48 h; note: potency is the fitted concentration of half-maximal effect; % is set by controls: 0 for no effect and ±100 for the full control effect
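Parasite viability was followed by luminescence of a genomically integrated firefly luciferase. Cultures held 0.1% parasitemia at 2% hematocrit (final), incubated under 5% CO2 at 37 C.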
MARV entry inh = qHTS for inhibitors of binding or entry into cells for Marburg Virus. Marburg virus pseudotyped entry inhibition, cell reporter. Potency, µM (doses to about 37.8 µM), inactives show at the top dose activity change, negative = inhibition, hits mostly inhibitors. AID 540276, 2011. hit rate 1.8% among 300,000; calls by dose curve; tested in HEK293 cells; note: potency is the fitted concentration of half-maximal effect; % is set by controls: 0 for no effect and ±100 for the full control effect
Shiga toxin inh = A qHTS for Small Molecule Inhibitors of Shiga Toxin; AID 2315, 2010; inhibition, % at 38.7 µM; Vero cells, Shiga toxin protein synthesis inhibition reporter; hit rate 9.2% among 290,000; in the data active = inhibition mostly above about 28%, no sharp cut-off; inactive = mostly below about 43%; note: 0% is about no effect
LASV entry inh = qHTS for Inhibitors of binding or entry into cells for Lassa Virus. Lassa virus pseudotype entry inhibition, cell reporter. Potency, µM (top dose mostly 37.9 µM), for inactives: top-dose activity change, negative = inhibition, most hits filed as inhibitors. hit rate 1.2% among 300,000; calls by dose curve; tested in HEK293 cells; note: potency is the fitted concentration of half-maximal effect; % is set by controls: 0 for no effect and ±100 for the full control effect; nearly all actives have a fitted effect of over 50% in size
* marks the source's active call; other numbers are inactive results; [ ] = another dose, or the depositor's remark. A selection: hits, their analogues and other compounds. The true share with any hit is near 19%. Unless noted, calls come from the whole dose curve; as a rule, active = well fitted inhibition curve with a large enough effect; inconclusive = small, poorly fitted or top-dose-only effect, or another doubt; inactive = no such curve, though single readings can be large or run the other way.

How did Cn1c(=O)c2c(nc(CN3CCN(Cc4ccccc4)CC3)n2Cc2ccc(Cl)cc2)n(C)c1=O do in these assays?
Cycloheximide cs: -8.4; Pf growth 96h: 2.62µM*; MARV entry inh: -0.4%; Shiga toxin inh: -18.0

Results for Cc1cccc(Nc2nc(N)nc(-c3oc4ccccc4c3C)n2)c1 ?
Cycloheximide cs: 53.3*; Pf growth 96h: -152.1%; Pf growth 48h: inconclusive; MARV entry inh: inconclusive; Shiga toxin inh: 89.1*; LASV entry inh: inconclusive

Results for Cc1cccc(NC(=S)NC(=O)c2ccc(-c3ccccc3)cc2)n1 ?
Cycloheximide cs: 26.0*; Pf growth 96h: inconclusive; Pf growth 48h: 50.5%; MARV entry inh: inconclusive; Shiga toxin inh: 37.3*; LASV entry inh: inconclusive

How did Cc1cccc(N2CCN(C(=O)c3c(C)nn(Cc4ccccc4Cl)c3C)CC2)c1C do in these assays?
Cycloheximide cs: 9.8; Pf growth 96h: 7.38µM*; MARV entry inh: inconclusive; Shiga toxin inh: -3.1; LASV entry inh: inconclusive

How did c1coc(CN2CCN(C(c3cccs3)c3nnnn3C3CCCC3)CC2)c1 (centres undefined) do in these assays?
Cycloheximide cs: 11.2; Pf growth 96h: 32.0%; Pf growth 48h: 7.8%; MARV entry inh: inconclusive; Shiga toxin inh: -17.4; LASV entry inh: inconclusive

How did CC(C)Cn1c(N)c(C(=O)COC(=O)c2cccc(F)c2)c(=O)n(C)c1=O do in these assays?
Cycloheximide cs: 1.6; Pf growth 96h: -0.6%; Pf growth 48h: -6.3%; Shiga toxin inh: 3.0

How did COc1ccc(N2CCN(CC(=O)N3c4ccccc4CC3C)CC2)cc1 (centres undefined) do in these assays?
Cycloheximide cs: 6.5; Pf growth 96h: 3.4%; Pf growth 48h: -3.9%; MARV entry inh: 18.0%[46.1 µM]; Shiga toxin inh: -6.9; LASV entry inh: -16.0%[46.1 µM]

What do the screens show for `CCN(CC)c1ccc(NC(=O)c2cccc(C)c2OC)c(C)c1`?
Cycloheximide cs: 65.0*; Pf growth 96h: 24.4%; Pf growth 48h: 105.8%; MARV entry inh: -27.6%; Shiga toxin inh: 86.6*; LASV entry inh: 6.6%

What do the screens show for `CN1C(=O)C(Cc2nc3ccccc3c(=O)n2-c2ccccc2)c2ccccc21` (centres undefined)?
Cycloheximide cs: -4.2; Pf growth 96h: inconclusive; Pf growth 48h: inconclusive; MARV entry inh: -2.7%; Shiga toxin inh: -10.0; LASV entry inh: 4.6%

How did CC1=CN2C(=N)/C(=C/c3ccc(Sc4ccc(Cl)cc4)o3)C(=O)N=C2S1 do in these assays?
Cycloheximide cs: 4.1; Pf growth 96h: inconclusive; Pf growth 48h: 12.6%; MARV entry inh: 0.2%; Shiga toxin inh: -3.3; LASV entry inh: -7.2%

Results for COc1ccc(C)cc1Nc1n[n+](-c2ccccc2)c(-c2ccc(OC)c(OC)c2OC)s1 ?
Cycloheximide cs: -1.2; Pf growth 96h: 1.04µM*; Pf growth 48h: inconclusive; Shiga toxin inh: -8.3

What do the screens show for `Cc1ccc(-n2nc(C)c3c(C)c(CCC(=O)NCCCOC(C)C)c(C)nc32)cc1`?
Cycloheximide cs: -3.6; Pf growth 96h: -0.6%; Pf growth 48h: inconclusive; Shiga toxin inh: -9.8

How did Cc1[nH]nc(-c2cccnc2)c1N=NN(C)C do in these assays?
MARV entry inh: 7.08µM*; LASV entry inh: inconclusive

How did CCCCn1nc(C(=O)NCC(c2cccs2)N2CCOCC2)c2ccccc2c1=O (centres undefined) do in these assays?
Pf growth 96h: inconclusive; Pf growth 48h: 9.28µM*

How did Cc1cc(NC(=O)C(C)SCC(=O)Nc2ccccc2C(C)(C)C)no1 (centres undefined) do in these assays?
Pf growth 96h: 14.7µM*; Pf growth 48h: 13.1µM*; MARV entry inh: -9.2%; LASV entry inh: -8.2%[46.1 µM]

How did O=C1C2CCN(CC2)C1Cc1ccccc1O (centres undefined) do in these assays?
Cycloheximide cs: -0.8; Pf growth 96h: 31.6%; Pf growth 48h: inconclusive; MARV entry inh: 1.4%; Shiga toxin inh: -26.9; LASV entry inh: -0.6%

How did COCCCn1c(SCC(=O)OC2CCCCC2)nnc1-c1ccco1 do in these assays?
Cycloheximide cs: 17.0*; Pf growth 96h: inconclusive; Pf growth 48h: inconclusive; MARV entry inh: 9.2%; Shiga toxin inh: 19.2; LASV entry inh: 2.3%

Results for O=S1(=O)CC2(N3CCOCC3)CCCCC21 (centres undefined) ?
Cycloheximide cs: 3.2; Pf growth 96h: 7.5%; Pf growth 48h: 11.9%; MARV entry inh: -0.6%; Shiga toxin inh: 9.1; LASV entry inh: 2.0%

Results for CN(C)c1cccc(/C=C(\C#N)c2ccccc2)c1 ?
Cycloheximide cs: 41.6*; Pf growth 96h: 193.5%; Pf growth 48h: 237.2%; Shiga toxin inh: 77.5*

What do the screens show for `CCN1C(=O)/C(=C2/C=Cc3ccccc3N2CC)SC1=S`?
Cycloheximide cs: 14.4*; Pf growth 96h: inconclusive; Pf growth 48h: -0.1%; MARV entry inh: -6.6%; Shiga toxin inh: 80.7

How did COC(=O)CCCCCCCCC(O)CN1CCCCC1 (centres undefined) do in these assays?
Cycloheximide cs: -0.3; Pf growth 96h: -10.1%; Pf growth 48h: 1.3%; MARV entry inh: 5.0%; Shiga toxin inh: -2.5; LASV entry inh: inconclusive

How did COc1ccc(NC(=O)Cn2nnc(C(=O)NCc3ccco3)c2N)cc1 do in these assays?
Cycloheximide cs: -1.2; Pf growth 96h: 9.1%; Pf growth 48h: 19.8%; Shiga toxin inh: -2.4

Results for O=C1C(c2ccc(F)cc2)N(CC2COc3ccccc3O2)C(=O)CN1C1CCCCC1 (centres undefined) ?
Cycloheximide cs: 6.5; Pf growth 96h: inconclusive; Pf growth 48h: 2.33µM*; MARV entry inh: 4.7%; Shiga toxin inh: -3.1; LASV entry inh: 1.7%

Results for O=C1NCCN/C1=C\C(=O)c1ccccc1 ?
Cycloheximide cs: 32.5*; Pf growth 96h: 43.0%; MARV entry inh: inconclusive; Shiga toxin inh: 26.3; LASV entry inh: 0.3%

How did CC1CCCCC12NC(=O)N(CC(=O)NCC(=O)Nc1ccc(F)c(F)c1F)C2=O (centres undefined) do in these assays?
Pf growth 96h: inconclusive; Pf growth 48h: -22.4%

Results for CCOC(=O)N1CCC(N2Cc3cccc(C(=O)Nc4cc(F)ccc4F)c3C2=O)CC1 ?
Cycloheximide cs: -7.3; Pf growth 96h: -2.9%; MARV entry inh: -0.1%; Shiga toxin inh: -15.9

How did O=C(O)c1ccccc1N/N=C\c1ccnc2ccccc12 do in these assays?
Cycloheximide cs: 28.3*; Pf growth 96h: 186.4%; Pf growth 48h: 181.2%; MARV entry inh: 3.98µM*; Shiga toxin inh: 43.1; LASV entry inh: inconclusive
